Reference: PubChem BioAssay (Tox21)
Where “and” joins values, the source holds several entries; their conditions need not be identical. Equal values may be shown once. Inconclusive results are not listed. Where a structure was tested more than once in an assay, its records may differ in their call. Calls of active or inactive are those of the source. Unless noted, the call rests on the fitted dose curve.

Key:
[1] = Nuclear factor erythroid 2-related factor 2/antioxidant responsive element (Nrf2/ARE) small molecule agonists: luciferase reporter gene qHTS assay in human keratinocytes (AID 1919969); further: nearly all actives have a fitted effect of over 35% in size; further: potency means the concentration at half of the fitted maximal effect
[2] = molecular target: Gonadotropin-releasing hormone receptor (Homo sapiens) (UniProt P30968); test: Human gonadotropin-releasing hormone receptor (GnRHR) small molecule agonists, calcium flux assay in GnRHR-HEK293 cells (AID 1920063); further: nearly all actives have a fitted effect of over 35% in size
Outline: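 Intracellular calcium rise is the read-out: engineered human GnRHR HEK293 cells, dye-loaded, are exposed to DMSO-dissolved compounds and fluorescence at Ex/Em 480/540 is tracked for 3 min.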

[3] = G protein-coupled receptor (GPCR) small molecule agonists, calcium flux assay: HEK293 wild type cell line counter screen (AID 1920065)
Outline: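 Fluorescence intensity signals activation. After overnight (18 h) culture and a 1 h calcium dye load at 37 C, compounds are added by pin tool and the plate read at 480/540 nm for 3 min in 1 s steps.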

[4] = p53 small molecule agonists, cell-based qHTS assay with human liver microsomes: qHTS cell viability counter screen (AID 1963579); further: nearly all actives have a fitted effect of over 45% in size
Outline: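 Viability of p53RE-bla cells is measured as CellTiter-Glo luminescence following a 16 h, 37 C incubation with compound, liver microsomes from human donors and NADPH.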

[5] = p53 small molecule agonists, cell-based qHTS assay with rat liver microsomes: qHTS cell viability counter screen (AID 1963580); further: nearly all actives have a fitted effect of over 45% in size
Outline: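 Cytotoxicity counter screen: intracellular ATP read by CellTiter-Glo luminescence in the p53 reporter wells. HCT-116 p53RE-bla cells were treated for 16 h at 37 C alongside rat liver microsomes and NADPH, each 0.5 mg/mL final.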

[6] = p53 small molecule agonists, cell-based qHTS assay: qHTS cell viability counter screen (AID 1963581); further: nearly all actives have a fitted effect of over 45% in size
Outline: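 Luminescence from CellTiter-Glo, reflecting ATP content, serves as the cytotoxicity measure; it is taken after the 2 h reporter substrate step in HCT-116 p53RE-bla cells dosed for 16 h at 37 C.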

[7] = molecular target: 5-hydroxytryptamine receptor 2A (Homo sapiens) (UniProt P28223); test: 5-hydroxytryptamine receptor 2A (HTR2A) small molecule antagonists, cell-based qHTS assay (AID 1963586); further: nearly all actives have a fitted effect of over 45% in size
Outline: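 CHO cells stably expressing human HTR2A were plated for 18 h at 37 C, then loaded with calcium dye for 1 h. Compounds were preincubated 5 min at room temperature before DOI (4 nM solution) was added. Kinetic fluorescence was read for 3 min.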

[8] = molecular target: 5-hydroxytryptamine receptor 2A (Homo sapiens) (UniProt P28223); test: 5-hydroxytryptamine receptor 2A (HTR2A) small molecule agonists, cell-based qHTS assay (AID 1963587); further: nearly all actives have a fitted effect of over 30% in size; further: potency means the concentration at half of the fitted maximal effect
Outline: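 Kinetic calcium-flux fluorescence (2 min, 1 sec intervals) after compound addition in agonist mode. HTR2A-CHO cells were cultured 18 h, then dye-loaded 1 h at 37 C.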

[9] = molecular target: Muscarinic acetylcholine receptor M1 (Homo sapiens) (UniProt P11229); test: Cholinergic receptor muscarinic 1 (CHRM1) small molecule antagonists, cell-based qHTS assay (AID 1963588); further: nearly all actives have a fitted effect of over 40% in size
Outline: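 Compounds were tested at 15 concentrations in three independent runs. Dye-loaded CHRM1-CHO cells were exposed 5 min at room temperature before stimulation by acetylcholine added at 50nM. Intracellular calcium was read kinetically on FDSS for 3 min.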

[10] = molecular target: Muscarinic acetylcholine receptor M1 (Homo sapiens) (UniProt P11229); test: Cholinergic receptor muscarinic 1 (CHRM1) small molecule agonists, cell-based qHTS assay (AID 1963589); further: nearly all actives have a fitted effect of over 35% in size
Outline: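 Fluorescent calcium dye reports M1 activation in stably transfected CHO cells. Compounds, 15 concentrations, added after 1 h dye loading at 37 C; kinetic reading at 1 sec intervals.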

[11] = molecular target: Beta-2 adrenergic receptor (Homo sapiens) (UniProt P07550); test: Adrenergic beta2 receptor (ADRB2) small molecule antagonists, cell-based qHTS assay (AID 1963592); further: series mostly up to about 92 µM; nearly all actives have a fitted effect of over 50% in size
Outline: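 Assay format: CHO-ADRB2 cells, 18-20hr seeding at 37C/5% CO2, then compound plus 1nM isoproterenol agonist mix for 0.5hr RT. Homogeneous time-resolved fluorescence cAMP detection after 1hr, expressed as 665/615 nm ratio.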

[12] = molecular target: Beta-2 adrenergic receptor (Homo sapiens) (UniProt P07550); test: Adrenergic beta2 receptor (ADRB2) small molecule agonists, cell-based qHTS assay (AID 1963593); further: potency means the concentration at half of the fitted maximal effect;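 on activation: CHO cells stably overexpressing human ADRB2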
Outline: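 CHO cells stably over-expressing ADRB2 were plated overnight at 37C, then dosed with compounds plus a stimulation mix containing 100uM IBMX and 25uM Ro-20-1724 for 0.5hr at room temperature. cAMP was measured by HTRF competition, 1hr.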

[13] = molecular target: D(2) dopamine receptor (Homo sapiens) (UniProt P14416); test: Dopamine D2 receptor (DRD2) small molecule agonists, cell-based qHTS assay (AID 1963594); further: nearly all actives have a fitted effect of over 35% in size
Outline: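 cAMP accumulation in DRD2-HEK293 cells measured by HTRF after 1 h detection; compounds added 10 min before NKH477 (200nM […]) forskolin-analogue stimulation, 30 min at room temperature, with Ro20-1724 present at 0.1 mM final.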

[14] = molecular target: D(2) dopamine receptor (Homo sapiens) (UniProt P14416); test: Dopamine D2 receptor (DRD2) small molecule antagonists, cell-based qHTS assay (AID 1963595; active means well fitted inhibition curve with a large enough effect in the signal ratio in the repeat runs, with a control signal flat; the % refers to the signal ratio)
Outline: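 Stable D2 receptor HEK293 line, 24 h after seeding. Compound preincubated 10 min, then quinpirole (12 nM) with forskolin analogue NKH477 (200 nM), 30 min, room temperature. Detection by time-resolved FRET of cAMP.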

[15] = molecular target: KiSS-1 receptor (Homo sapiens) (UniProt Q969F8); test: Human kisspeptin (KISS1R) small molecule agonists, calcium flux assay in KISS1R-HEK293 cells (AID 1920064; active means well fitted activation curve with a large enough effect in the repeat runs)
Outline: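 Concentration-response testing used 15 concentrations in triplicate on human KISS1R-expressing HEK293 cells. Calcium-dependent fluorescence (Ex/Em 480/540) was followed kinetically for 3 min after compound transfer.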

[16] = p53 small molecule agonists, cell-based qHTS assay with human liver microsomes (AID 1963577);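 further: p53 response element beta-lactamase reporter cells with liver microsomes plus NADPH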
Outline: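 HLM-supplemented p53RE-bla reporter assay: 16 h compound exposure at 37 C, microsomes and NADPH each 0.5 mg/mL final, read by fluorescence intensity.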

[17] = p53 small molecule agonists, cell-based qHTS assay with rat liver microsomes (AID 1963578)
Outline: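 Quantitative HTS of the Tox21 10K library: p53RE-bla cells, rat liver microsomes plus NADPH at 0.5 mg/mL final each, 16 h at 37 C, beta-lactamase fluorescence detection.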

[18] = p53 small molecule agonists, cell-based qHTS assay (AID 1963582; active means well fitted activation curve with a large enough effect in the signal ratio in the repeat runs, not every such curve was filed as active; the % refers to the signal ratio)
Outline: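 After plating, p53RE-bla cells sat 5 h in the incubator; compounds or DMSO vehicle were pinned in; a 16 h incubation at 37 C followed; FRET substrate was added and, 2 h later at RT, fluorescence was measured.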

[19] = cAMP Responsive Elements (CRE) small molecule agonists, cell-based qHTS assay (AID 1963590)
Outline: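 Compound exposure lasted 3 h at 37 C/5% CO2 in CRE-bla HEK 293T cells grown in assay medium with 10% dialyzed FBS and 25 mM HEPES. Reporter signal came from LiveBLAzer B/G FRET substrate, 2 h, room temperature.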

[20] = cAMP Responsive Elements (CRE) small molecule antagonists, cell-based qHTS assay (AID 1963591; active means well fitted inhibition curve with a large enough effect in the signal ratio in the repeat runs, not every such curve was filed as active; the % refers to the signal ratio)
Outline: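 Stimulation used NKH477 at a final 0.25 uM for 3 h in compound-treated CRE-bla HEK293T cells, seeded 18 h beforehand. Reporter activity was measured with LiveBLAzer B/G FRET substrate after 2 h at room temperature.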

Measured: Potency

Chain of Muscarinic acetylcholine receptor M1 (Homo sapiens) (P11229 whole entry, looked up): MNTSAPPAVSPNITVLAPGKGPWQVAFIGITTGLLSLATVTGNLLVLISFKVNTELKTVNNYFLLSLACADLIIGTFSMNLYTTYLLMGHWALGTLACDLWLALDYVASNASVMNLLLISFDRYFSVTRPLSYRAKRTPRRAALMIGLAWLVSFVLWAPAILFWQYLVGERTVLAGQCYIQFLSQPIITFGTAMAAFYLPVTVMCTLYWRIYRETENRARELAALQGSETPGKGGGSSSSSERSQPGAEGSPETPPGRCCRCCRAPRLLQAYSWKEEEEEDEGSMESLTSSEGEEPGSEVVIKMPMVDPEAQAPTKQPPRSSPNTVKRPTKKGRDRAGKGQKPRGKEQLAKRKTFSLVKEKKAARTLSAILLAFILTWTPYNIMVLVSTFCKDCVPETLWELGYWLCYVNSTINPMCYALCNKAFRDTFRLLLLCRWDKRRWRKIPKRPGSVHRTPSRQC
Chain of D(2) dopamine receptor (Homo sapiens) (P14416 whole entry, looked up): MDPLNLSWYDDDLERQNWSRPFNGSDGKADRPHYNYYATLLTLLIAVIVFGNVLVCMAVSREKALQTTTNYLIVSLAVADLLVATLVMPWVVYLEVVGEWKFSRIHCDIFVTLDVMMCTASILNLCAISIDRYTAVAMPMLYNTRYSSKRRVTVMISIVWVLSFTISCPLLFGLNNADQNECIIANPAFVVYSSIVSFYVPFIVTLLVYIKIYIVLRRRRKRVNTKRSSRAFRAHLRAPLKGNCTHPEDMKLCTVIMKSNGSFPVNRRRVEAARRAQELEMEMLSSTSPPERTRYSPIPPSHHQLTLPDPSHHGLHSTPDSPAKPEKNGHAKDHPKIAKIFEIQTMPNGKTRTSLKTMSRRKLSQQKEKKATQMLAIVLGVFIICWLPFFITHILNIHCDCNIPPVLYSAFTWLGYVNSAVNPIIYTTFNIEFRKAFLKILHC
Chain of KiSS-1 receptor (Homo sapiens) (Q969F8 whole entry, looked up): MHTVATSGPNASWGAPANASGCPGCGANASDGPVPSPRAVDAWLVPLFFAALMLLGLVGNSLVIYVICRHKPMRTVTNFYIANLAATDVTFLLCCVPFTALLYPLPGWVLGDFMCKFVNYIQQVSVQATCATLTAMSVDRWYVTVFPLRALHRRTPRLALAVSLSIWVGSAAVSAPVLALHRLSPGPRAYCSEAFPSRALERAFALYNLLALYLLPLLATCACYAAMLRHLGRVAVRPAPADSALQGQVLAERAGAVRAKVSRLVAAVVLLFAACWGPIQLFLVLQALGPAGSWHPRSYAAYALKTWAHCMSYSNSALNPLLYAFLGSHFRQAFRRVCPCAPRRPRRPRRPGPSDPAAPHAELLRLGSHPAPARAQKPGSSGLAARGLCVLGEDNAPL
Chain of Beta-2 adrenergic receptor (Homo sapiens) (P07550 whole entry, looked up): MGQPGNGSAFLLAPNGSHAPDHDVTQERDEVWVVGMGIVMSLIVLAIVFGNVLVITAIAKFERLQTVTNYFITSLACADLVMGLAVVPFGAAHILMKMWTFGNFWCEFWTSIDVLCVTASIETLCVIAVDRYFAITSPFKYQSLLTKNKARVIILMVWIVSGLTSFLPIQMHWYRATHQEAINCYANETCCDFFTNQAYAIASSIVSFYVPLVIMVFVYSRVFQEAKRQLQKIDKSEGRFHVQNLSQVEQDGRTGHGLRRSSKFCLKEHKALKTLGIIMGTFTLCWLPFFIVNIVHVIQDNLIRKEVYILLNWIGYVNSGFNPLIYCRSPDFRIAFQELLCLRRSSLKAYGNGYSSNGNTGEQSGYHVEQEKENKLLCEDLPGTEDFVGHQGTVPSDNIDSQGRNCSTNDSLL
Chain of Gonadotropin-releasing hormone receptor (Homo sapiens) (P30968 whole entry, looked up): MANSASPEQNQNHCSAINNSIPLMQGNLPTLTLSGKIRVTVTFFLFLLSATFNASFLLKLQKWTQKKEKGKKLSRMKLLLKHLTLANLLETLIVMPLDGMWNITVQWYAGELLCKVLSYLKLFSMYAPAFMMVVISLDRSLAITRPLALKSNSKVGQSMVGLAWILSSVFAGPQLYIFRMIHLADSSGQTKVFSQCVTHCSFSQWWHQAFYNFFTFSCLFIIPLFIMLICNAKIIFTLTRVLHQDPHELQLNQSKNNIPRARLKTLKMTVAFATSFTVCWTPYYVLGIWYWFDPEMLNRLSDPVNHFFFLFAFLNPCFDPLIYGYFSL
Chain of 5-hydroxytryptamine receptor 2A (Homo sapiens) (P28223 whole entry, looked up): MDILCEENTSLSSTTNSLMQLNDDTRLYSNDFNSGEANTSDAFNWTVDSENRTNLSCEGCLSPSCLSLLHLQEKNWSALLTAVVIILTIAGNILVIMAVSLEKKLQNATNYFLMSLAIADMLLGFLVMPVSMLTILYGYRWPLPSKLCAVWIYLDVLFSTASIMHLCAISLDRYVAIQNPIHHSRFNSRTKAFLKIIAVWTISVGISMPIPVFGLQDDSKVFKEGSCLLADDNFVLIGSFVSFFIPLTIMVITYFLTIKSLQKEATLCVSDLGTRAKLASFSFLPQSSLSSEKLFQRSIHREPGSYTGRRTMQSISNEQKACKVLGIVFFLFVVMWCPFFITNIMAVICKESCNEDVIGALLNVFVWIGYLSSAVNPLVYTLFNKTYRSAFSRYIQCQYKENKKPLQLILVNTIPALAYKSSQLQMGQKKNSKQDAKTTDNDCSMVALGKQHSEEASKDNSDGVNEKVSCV

CC(C)N(C(=O)CCl)c1ccccc1
active: [1] 4.86 µM and 10.9 µM
not listed: [15] | [16] | [17] | [18] | [19] | [20]
inactive: all other assays above

CCC(C)(C#N)N=NC(C)(C#N)CC (stereo unspecified)
not listed: [7]
inactive: all other assays above

ClC(Cl)(Cl)C(Cl)(Cl)Cl
not listed: [11] | [12]
inactive: all other assays above

CN(C)C(=O)Nc1ccc(Cl)cc1
not listed: [3] | [10]
inactive: all other assays above

Nc1ccc(N=Nc2ccc(-c3ccc(N=Nc4c(S(=O)(=O)O)cc5cc(S(=O)(=O)O)c(N=Nc6ccccc6)c(O)c5c4N)cc3)cc2)c(N)c1
active: [8] 31.6 µM
not listed: [10] | [11] | [12] | [13] | [14] | [15] | [18]
inactive: all other assays above

CCCCCCCCCCCCCCCCCC(=O)O
48.2 µM (active) and inactive: [1]
not listed: [3] | [9] | [12] | [16] | [17] | [18]
inactive: all other assays above

CN1C(=O)CCS(=O)(=O)C1c1ccc(Cl)cc1 (stereo unspecified)
not listed: [8] | [15] | [16] | [17] | [18]
inactive: all other assays above

CC(C)(c1ccc(OCC2CO2)cc1)c1ccc(OCC2CO2)cc1 (stereo unspecified)
active: [1] 27.7 µM and 27.3 µM
not listed: [8] | [12] | [18] | [20]
inactive: all other assays above

CC(O)CN1CCN(CC(=O)[O-])CCN(CC(=O)[O-])CCN(CC(=O)[O-])CC1.[Gd+3] (stereo unspecified)
not listed: [11] | [12]
inactive: all other assays above

ClC1=C(Cl)[C@]2(Cl)[C@@H]3[C@@H](Cl)[C@@H](Cl)C[C@@H]3[C@@]1(Cl)C2(Cl)Cl
not listed: [9] | [12] | [13]
inactive: all other assays above

Cc1ncc2n1-c1ccc(Cl)cc1C(c1ccccc1F)=NC2
not listed: [7] | [12]
inactive: all other assays above

ClC1=C(Cl)C2(Cl)C3C(Cl)C(Cl)CC3C1(Cl)C2(Cl)Cl (stereo unspecified)
active: [1] 4.84 µM and 12.2 µM | [12] 54.5 µM
inactive: [3] | [16] | [17] | [4] | [5] | [6] | [8] | [10] | [13]
